Reference: PubChem BioAssay (NCI)
Several values for one entry are separate records, joined by “and”; a condition that tells them apart may be missing. Equal values may be shown once. About 83,000 compounds went through this panel and 20% of them were active in at least one assay; those are over-represented in the sample as a whole.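 Each cell line was grown in a 96-well plate and treated with one concentration of compound for 48 hours. Values below 10 were considered active.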 Unmarked numbers belong to inactive results. Activity calls are given as the source filed them.

These molecules were tested on MDA-MB-468 breast (assay: NCI-60 one-dose screen, 48 h (100 = growth as untreated, 0 = no growth, -100 = all killed)). Conditions: 10 µM unless noted.

Structure (SMILES) | growth
O=C1NCC(=O)N(Cc2ccco2)[C@H]1Cc1ccccc1 | 114%
C=C(C)[C@@H]1CC[C@]2(C(=O)O)CC[C@]3(C)[C@H](CC[C@@H]4[C@@]5(C)C[C@@H](CC#Cc6ccc(Br)cc6)C(=O)C(C)(C)[C@@H]5CC[C@]43C)[C@@H]12 | 6.26% (active)
Cc1ccc(C2CC(c3cccc(Nc4ccncc4)c3)=NN2c2cc(Cl)cc(Cl)c2)cc1 (stereo not given) | -30% (active)
ClCCOCCOc1ccc(C2CCCCC2)cc1 | 91.2%
Cc1nccc2c3ccc(OCc4cn(-c5ccc(Cl)cc5)nn4)cc3n(CCCc3ccccc3)c12 | 10.6%
CCOC(=O)C1=C(C)n2nc(CC#N)c(C#N)c2NC1c1ccc(CC)cc1 (stereo not given) | 114%
O=C(CNC1C2CC3CC(C2)CC1C3)Sc1nnc2sc3ccccc3n12 (stereo not given) | 102%
Cn1c2ccccc2c2c(OC(=O)c3ccccc3)c3c(nc21)-c1ccccc1C3 | 100%
CCOc1cc(CCNS(=O)(=O)c2ccc(C)cc2)c(C(C)=O)cc1OCC | 67.1% [100 µM]
O=C1c2cc3c(cc2-c2c1c1ccc(Cl)cc1c(=O)n2C[C@H](O)CO)OCO3 | -53.8% (active)
O=C(N/N=C\c1cc(Cl)ccc1O)c1ccncc1 | 36.9%
Cc1cn(-c2cc(NC(=O)c3cncc(C#Cc4cnc(N)c5ncccc45)c3)cc(C(F)(F)F)c2)cn1 | 67.3%
O=C(OCCCCOC(=O)n1cnc2ccccc21)n1cnc2ccccc21 | 112%
COc1ccc(Sc2ccc3[nH]c(=O)nc(N)c3c2)cc1 | 92.7%
COC(=O)CC1=C(C)/C(=C/c2[nH]c(-c3ccc[nH]3)cc2OC)N=C1C | 19%
CC(C)OC(=O)c1ccc2[nH]c(O)c(C(=Nc3ccc(N(C)C(=O)CN4CCN(C)CC4)cc3)c3ccccc3)c2c1 | -91% (active)
COc1ccc([C@H]2[C@H](O)C(=O)N2c2cc(OC)c(OC)c(OC)c2)cc1O | 5.56% (active)
COc1ccc(C2CC(=O)Nc3c2c(C)nn3-c2nc3ccccc3[nH]2)cc1OC (stereo not given) | 59.6%
COc1cc(C(=O)n2nc(N3CCOCC3)c3cc(-n4cccc4)ccc32)cc(OC)c1OC | 49.2%
Cc1nc2sc(C(=O)Nc3ccccc3Cl)c(N)c2cc1C(C)O (stereo not given) | 70.1%

Structure (SMILES) | growth
Brc1ccc(Oc2ccc(Nc3ncnc4onc(-c5ccccc5)c34)cc2)cc1 | 103%
CCCCOc1ccc(C(C)(C)c2ccc(OCCCC)cc2)cc1 | 132%
CC(=O)Nc1ccccc1-c1n[nH]c(=O)[nH]c1=O | 102%
CCCn1nc(-c2ccccc2)c2c(-c3ccccc3)onc2c1=O | 43.6%
CCn1cc(C(=O)O)c(=O)c2cc(F)c(N3CCN(CC(=O)Nc4ccccc4)C(C)C3)c(F)c21 (stereo not given) | 92.6%
CSc1ccc2c3c(n(CCCn4ccnc4)c(=O)c2c1)-c1ccccc1C3=O | 18.2%
S=C1SCN(CCc2ccccc2)CN1CCc1ccccc1 | 9.02% (active)
C=C(C)[C@@H]1CC[C@]2(C(=O)NCCCN(CCC#N)CCC#N)CC[C@]3(C)[C@H](CC[C@@H]4[C@@]5(C)CCC(=O)C(C)(C)[C@@H]5CC[C@]43C)[C@@H]12 | 116% and 90.6%
COc1cc(N2C(=O)[C@H](O)C2c2ccc(SC)cc2)cc(OC)c1OC (stereo not given in full) | 3.3% (active)
COc1cc2c(=O)n(CCN)c3c4cc5c(cc4ccc3c2cc1OC)OCO5 | -31.7% (active)
O=C(Nc1ccc(Oc2cccc(F)c2)c(Cl)c1)c1cccnc1 | -9.22% (active)
CN1CCCN(C(c2ccccc2)c2ccc(Cl)cc2)CC1 (stereo not given) | 83.1%
O=C(c1ccccc1)c1c(/C=C/c2ccccc2)c2ccccc2[nH]c1=O | 94.5%
OC[C@@H](O)[C@@H](O)CO | 102%
CCOC(=O)c1c(C)[nH]c(C(=O)CCC(=O)OC)c1C | 114%
COc1cc(C(=O)/C=C/c2c[nH]c3ccccc23)cc(OC)c1OC | -5.45% (active)
CCCCOc1nc2ccc(C)cc2cc1/C=C/C(=O)/C=C(O)/C=C/c1cc2cc(C)ccc2nc1OCCCC | 104%
c1ncc2[nH]cnc2n1 | 96%
Cc1ccc2c(c1)ncn2-c1ncnc2c1CC(C)c1ccccc1N2C (stereo not given) | 38%
CC(=O)Nc1ccc(S(=O)(=O)N2C(=O)CCC2C(=O)Nc2ccc(Br)cc2)cc1 (stereo not given) | 20.6%
